Active and inactive are the calls of the source.

Among the data in PubChem BioAssay are z-score and composite z-score values, retold here.

Experiment [1] is described as follows: optical density shifts of acrAB sulA E. coli – strain DRC41, OD650, 48 h, E. coli filamentation inducer project, primary screen (AID 1152).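 Also: E. coli MC1000 strain DRC41 lacking acrAB efflux pump and sulA.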 To be noted: higher = more signal, called active from +8 up or from −8 down.
Experiment [2] in a line: probe aLefty1 binding on compound microarray – biochemical, small-molecule microarray, 635/667 nm fluorescence, primary screen (AID 1153).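 Also: score merges spot fluorescence with signal-to-noise ratio from the scanned slide images.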 Conditions: higher = more signal.
Experiment [3] is described as follows: plasmodial surface anion channel blockers, osmotic lysis – cell-based, P. falciparum Indochina, OD700, 1 h, primary screen (AID 1154). Conditions: P. falciparum Indochina infected RBC osmotic lysis, higher = more signal, called active from +8 up or from −8 down.
Experiment [4] can be described thus: plasmodial surface anion channel blockers, osmotic lysis – cell-based, P. falciparum Indochina, OD700, 2 h, primary screen (AID 1155).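 Also: lysis reports solute entry through the parasite surface anion channel PSAC.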 Conditions: P. falciparum Indochina infected erythrocytes, higher = more signal, called active from +8 up or from −8 down.
A short description of experiment [5]: changes in parasitized red cell lysis, either direction – P. falciparum Indochina, OD700, 3 h, PSAC antagonist project, primary screen (AID 1156). Conditions: P. falciparum-infected erythrocytes, osmotic lysis, higher = more signal, called active from +8 up or from −8 down.
A short description of experiment [6]: plasmodial surface anion channel blockers, osmotic lysis – cell-based, P. falciparum Indochina, OD700, 18 h, primary screen (AID 1157). To be noted: P. falciparum Indochina infected erythrocytes, osmotic lysis OD700, 18 h; higher = more signal, called active from +8 up or from −8 down.
The nature of experiment [7]: S6 kinase pathway phospho-S6 level changes – cell-based, A549, cytoblot, luminescence, serum-stimulated, primary screen (AID 1158).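 Also: serum-stimulated A549 lung adenocarcinoma cells; signal is phosphorylated S6 detected by cytoblot immunostaining with HRP secondary.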 To be noted: 5 h, higher = more signal.
In experiment [8] the target is NADPH oxidase 2 (Homo sapiens) (UniProt P04839). The experiment is described as follows: compounds shifting NOX2 Amplex Red fluorescence – cell-based, HEK293-NOX2, PMA-stimulated, NOX inhibitor project, primary screen (AID 1159). Also: test concentration not given here. To be noted: 45 min, higher = more signal, called active from +8 up or from −8 down.
Sequence of NADPH oxidase 2 (Homo sapiens) (P04839 whole entry, looked up): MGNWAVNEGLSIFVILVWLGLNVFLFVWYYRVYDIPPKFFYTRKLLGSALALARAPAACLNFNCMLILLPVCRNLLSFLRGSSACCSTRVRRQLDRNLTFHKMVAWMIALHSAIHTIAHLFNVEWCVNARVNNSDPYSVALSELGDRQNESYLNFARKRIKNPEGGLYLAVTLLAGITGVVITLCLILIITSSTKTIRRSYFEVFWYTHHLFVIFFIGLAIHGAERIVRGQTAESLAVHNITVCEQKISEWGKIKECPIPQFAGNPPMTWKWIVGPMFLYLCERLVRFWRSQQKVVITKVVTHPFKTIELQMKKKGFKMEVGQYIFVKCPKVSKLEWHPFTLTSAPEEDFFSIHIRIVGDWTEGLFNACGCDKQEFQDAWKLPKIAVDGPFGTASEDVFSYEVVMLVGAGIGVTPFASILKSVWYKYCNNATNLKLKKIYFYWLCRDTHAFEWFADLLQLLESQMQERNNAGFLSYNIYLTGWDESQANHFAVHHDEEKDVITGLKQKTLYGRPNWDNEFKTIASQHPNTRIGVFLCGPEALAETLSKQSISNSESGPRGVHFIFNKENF
The target of experiment [9] is NADPH oxidase 4 (Homo sapiens) (UniProt Q9NPH5). Kind of experiment: compounds shifting NOX4 Amplex Red fluorescence – cell-based, HEK293-NOX4, tetracycline-induced, NOX inhibitor project, primary screen (AID 1160). To be noted: HEK293-NOX4, Amplex Red H2O2 fluorescence, 45 min; higher = more signal, called active from +8 up or from −8 down.
Sequence of NADPH oxidase 4 (Homo sapiens) (Q9NPH5 whole entry, looked up): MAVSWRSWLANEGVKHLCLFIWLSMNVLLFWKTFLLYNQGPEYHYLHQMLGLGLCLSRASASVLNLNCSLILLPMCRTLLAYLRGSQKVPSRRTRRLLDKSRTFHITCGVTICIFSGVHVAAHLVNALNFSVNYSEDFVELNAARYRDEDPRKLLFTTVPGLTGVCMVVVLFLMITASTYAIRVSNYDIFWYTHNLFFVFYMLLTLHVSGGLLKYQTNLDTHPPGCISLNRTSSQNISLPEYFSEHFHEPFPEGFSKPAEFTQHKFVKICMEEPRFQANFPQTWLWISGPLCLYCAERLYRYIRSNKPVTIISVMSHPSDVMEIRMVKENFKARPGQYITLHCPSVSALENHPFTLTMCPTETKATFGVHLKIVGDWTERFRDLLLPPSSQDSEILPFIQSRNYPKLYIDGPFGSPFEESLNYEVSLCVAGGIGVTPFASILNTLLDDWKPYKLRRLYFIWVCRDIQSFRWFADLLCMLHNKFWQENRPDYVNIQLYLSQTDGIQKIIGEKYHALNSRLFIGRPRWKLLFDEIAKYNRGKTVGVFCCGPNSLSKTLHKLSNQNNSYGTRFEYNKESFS
Experiment [10] deals with NADPH oxidase 5 (Homo sapiens) (UniProt Q96PH1). The experiment is described as follows: compounds shifting NOX5 Amplex Red fluorescence – cell-based, HEK293-NOX5, NOX inhibitor project, primary screen (AID 1161). To be noted: HEK293-NOX5, ionomycin, 45 min, higher = more signal.
Sequence of NADPH oxidase 5 (Homo sapiens) (Q96PH1 whole entry, looked up): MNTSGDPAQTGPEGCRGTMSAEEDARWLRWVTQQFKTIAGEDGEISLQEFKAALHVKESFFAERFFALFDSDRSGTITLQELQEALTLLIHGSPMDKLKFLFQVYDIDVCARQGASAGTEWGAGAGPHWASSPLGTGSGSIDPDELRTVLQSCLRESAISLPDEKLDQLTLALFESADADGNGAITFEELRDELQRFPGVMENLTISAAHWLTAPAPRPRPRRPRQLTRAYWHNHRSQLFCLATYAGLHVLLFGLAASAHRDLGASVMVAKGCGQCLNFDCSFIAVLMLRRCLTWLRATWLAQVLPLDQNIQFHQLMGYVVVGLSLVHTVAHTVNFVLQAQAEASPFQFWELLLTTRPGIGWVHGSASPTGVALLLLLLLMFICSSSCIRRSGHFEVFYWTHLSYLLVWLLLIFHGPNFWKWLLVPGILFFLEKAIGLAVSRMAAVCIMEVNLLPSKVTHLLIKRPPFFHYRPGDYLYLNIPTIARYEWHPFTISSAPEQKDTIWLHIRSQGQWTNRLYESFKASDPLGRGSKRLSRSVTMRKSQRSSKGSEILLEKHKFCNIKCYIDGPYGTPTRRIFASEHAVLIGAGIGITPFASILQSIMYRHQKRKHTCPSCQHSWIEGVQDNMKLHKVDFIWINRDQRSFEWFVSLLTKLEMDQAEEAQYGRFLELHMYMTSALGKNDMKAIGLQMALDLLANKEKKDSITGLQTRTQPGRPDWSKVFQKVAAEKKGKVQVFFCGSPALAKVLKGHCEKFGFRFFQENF

With `COc1ccc([Si](C)(C)[C@H]2[C@H](CC(=O)N3CCC[C@H]3CO)O[C@@]3(C(=O)N(Cc4cccc(N5C(=O)c6cccc7cccc5c67)c4)c4ccccc43)[C@@H]2C)cc1`, the z-score in experiment [1] is -0.577 (inactive); in [3], 7.61 (inactive); in [4], 0.753 (inactive); in experiment [5], 0.442 (inactive); in [6], 0.623 (inactive); in experiment [7], -0.366. The z-score in [8] was 1.35 (inactive); in [9] it was -0.292 (inactive); in experiment [10], 4.06. Also, in experiment [2], the composite z-score was 0.302.

Regarding `C[C@]1(C(=O)NC2CC2)c2ccccc2C(=O)N(Cc2cc(C(F)(F)F)cc(C(F)(F)F)c2)[C@H]1c1ccc(CO)cc1`, the z-score in experiment [1] was 1.4 (inactive); in experiment [3], 7.52 (inactive); in experiment [4], 1.18 (inactive); in experiment [5] it was 1.26 (inactive); in experiment [6], 0.599 (inactive); in experiment [7], 0.049. The z-score in experiment [8] was -1.25 (inactive); in experiment [9], 0.222 (inactive); in experiment [10], 1.06. Besides, in experiment [2], the composite z-score was 0.0278.

For `O=C1OCCC/C=C\[C@H]2OC34C=CCN(c5ccc6ccccc6c5)C(=O)[C@H]3N(CCCCCCO)C(=O)[C@@H]4C12` (stereo not given in full), the z-score in experiment [1] is 1.63 (inactive); in experiment [3], 3.35 (inactive); in experiment [4] it was -0.781 (inactive); in experiment [5] it was 0.562 (inactive); in [6], -1.46 (inactive); in experiment [7] it was 1.4. The figures for the z-score in [8], in experiment [9] and in experiment [10] were 1.52 (inactive), 0.341 (inactive) and 2.26, respectively. The molecule further yielded a composite z-score in experiment [2] of 0.325.

For `CCCC#C[Si](O[C@H](CC)c1cn([C@H](CO)Cc2ccccc2)nn1)(C(C)C)C(C)C`, the z-score in experiment [1] is 1.12 (inactive); in experiment [3], 0.442 (inactive); in [4], 0.479 (inactive); in experiment [5], -1.31 (inactive); in experiment [6], 0.752 (inactive); in [7], -0.675. The z-score in experiment [8] was 0.819 (inactive); in experiment [9], 0.272 (inactive); in experiment [10], 0.493. Besides, the composite z-score in [2] was determined as 0.145.

For `C[C@@H]1ON(c2cccc(C(=O)OC(C)(C)C)c2)[C@H](c2ccc(Br)cc2)[C@H]1C(=O)N1C(=O)OC[C@H]1Cc1ccccc1`, the z-score in experiment [1] was -0.46 (inactive); in experiment [3] it was -0.351 (inactive); in [4] it was 0.488 (inactive); in [5], -0.611 (inactive); in experiment [6], 0.011 (inactive); in [7] it was 0.217. Moreover, the z-score in experiment [8] is -1.01 (inactive); in [9] it was -0.079 (inactive); in experiment [10] it was -0.0305. Besides, the composite z-score in [2] was found to be 0.2.

As for `COCCOC(=O)N1C(=O)[C@@]2(c3cc(C#CCCO)ccc31)[C@H](c1ccc(OCCO)cc1)N1[C@H](c3ccccc3)[C@H](c3ccccc3)OC(=O)[C@H]1[C@@H]2C(=O)N1CCN(c2ncccn2)CC1`, the z-score in experiment [1] is -0.304 (inactive); in [3], 5.15 (inactive); in experiment [4] it was 1.58 (inactive); in experiment [5] it was -0.325 (inactive); in experiment [6], 0.411 (inactive); in experiment [7], -0.113. Besides, the z-score in experiment [8] was 1.89 (inactive); in experiment [9], 0.925 (inactive); in experiment [10], 1.32. The molecule further came in with a composite z-score in experiment [2] of 0.372.

With `O=C1OCC=C[C@H]2OC34C=CCN(c5ccc6ccccc6c5)C(=O)[C@H]3N(CCCCCCO)C(=O)[C@@H]4[C@@H]12` (stereo not given in full), the z-score is -0.0903 (inactive) in experiment [1]; 3.18 (inactive) in [3]; 0.0422 (inactive) in experiment [4]; 0.966 (inactive) in [5]; 0.525 (inactive) in [6]; -0.482 in experiment [7]. Besides, the z-score in experiment [8] was 1.36 (inactive); in experiment [9], 0.0322 (inactive); in experiment [10] it was 2.12. In addition, the composite z-score in [2] is 0.0839.

Take `CC1(C)[C@@H]2CC(C(O)C3C=CC4C(=O)N(c5ccccc5)C(=O)C4N3Nc3ccccc3)=C[C@H]1C2` (stereo not given in full): the z-score in experiment [1] was -1.16 (inactive); in experiment [3] it was 4.78 (inactive); in experiment [4], 0.741 (inactive); in experiment [5] it was -0.343 (inactive); in experiment [6], 1.29 (inactive); in experiment [7] it was -1.04. The figures for the z-score in experiment [8], in [9] and in experiment [10] were -1.47 (inactive), -2.94 (inactive) and -3.08, respectively. Further, the composite z-score in [2] is -0.012.

For the molecule `C=CC[C@@]1(C(N)=O)N=C(c2ccc(OCCCO)cc2)O[C@@H]1c1ccccc1CN=[N+]=[N-]`, the z-score in [1] is 0.0347 (inactive); in experiment [3] it was 21.5 (active); in experiment [4], 4.04 (inactive); in experiment [5] it was 2 (inactive); in experiment [6] it was -0.413 (inactive); in experiment [7], 2.43. Further, the z-score in experiment [8] is -0.934 (inactive); in [9], 0.313 (inactive); in experiment [10] it was -0.802. The molecule further yielded a composite z-score in [2] of 0.571.

In the case of `COc1ccc(C(O)C2C=CC3C(=O)NC(=O)C3N2Nc2ccccn2)cc1` (stereo not given), the z-score in experiment [1] is -0.416 (inactive); in experiment [3], 0.539 (inactive); in [4] it was 0.874 (inactive); in experiment [5] it was -0.079 (inactive); in [6], 0.778 (inactive); in experiment [7], -0.449. Moreover, the z-score in [8] is -0.755 (inactive); in experiment [9], -2.56 (inactive); in [10], -1.99. This molecule also came in with a composite z-score in [2] of 0.0622.

`O=C(C1N=C(c2ccc(OCCCO)cc2)N(c2ccccc2)O1)N1CCOCC1` (stereo not given): the z-score was 1.72 (inactive) in [1]; 24.4 (active) in [3]; 4.44 (inactive) in experiment [4]; -0.593 (inactive) in [5]; -0.121 (inactive) in experiment [6]; 1.75 in [7]. Moreover, the z-score in experiment [8] is -3.16 (inactive); in experiment [9], -0.258 (inactive); in experiment [10] it was -0.432. Also, in [2], the composite z-score worked out at 0.0721.

Turning to `CCCCN1CC=CC23O[C@@H]4/C=C\CCC(C)OC(=O)C4[C@H]2C(=O)N(CCCCCO)[C@@H]3C1=O` (stereo not given in full), the z-score was 0.119 (inactive) in experiment [1]; 1.03 (inactive) in experiment [3]; -0.0101 (inactive) in experiment [4]; -0.0712 (inactive) in [5]; 0.406 (inactive) in [6]; 0.002 in experiment [7]. Besides, the z-score in experiment [8] was 0.395 (inactive); in experiment [9], -0.022 (inactive); in experiment [10], 1.21. The composite z-score in experiment [2] was -0.147.
